The text below walks through data of PubChem BioAssay (EPA / NIEHS).

The target of assay [1] is rat Mineralocorticoid Receptor (MR), Nr3c2 (gene 25672) (UniProt P22199). Put plainly: NVS_NR_rMR: NovaScreen (NVS) Nuclear Receptor Binding Assay for rat Mineralocorticoid Receptor (MR) (AID 2283355). The procedure, abridged: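 Cell-free radioligand binding to mineralocorticoid receptor from adrenalectomized rat brain supernatant, scintillation counting after 24 h. Primary screen in duplicate at 25 uM; actives retested in concentration series. Loss of specific binding versus DMSO.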

For assay [2], the target named is Retinoic acid receptor alpha (Homo sapiens) (UniProt P10276). Put plainly: NVS_NR_hRAR_Antagonist: NovaScreen (NVS) Nuclear Receptor Binding Assay for human Retinoic Acid Alpha Receptor Antagonism (RAR) (AID 2283358). The procedure, abridged:
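Cell-free TR-FRET binding assay with extracted human RARalpha in antagonist mode, read 2 h after dosing. Loss of signal was fitted relative to DMSO; the primary screen used 25 uM in duplicate, with concentration series on follow-up.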

The target is the same in assay [3]. Put plainly: NVS_NR_hRARa_Agonist: NovaScreen (NVS) Nuclear Receptor Binding Assay for human Retinoic Acid Alpha Receptor Agonism (RAR) (AID 2283361). The essentials: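 Cell-free TR-FRET binding readout with extracted receptor protein, read 2 hours after dosing; gain-of-signal fitted relative to DMSO. Screened in duplicate at 25 uM, actives then run in concentration-response.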

For assay [4], the target named is Estrogen receptor (Homo sapiens) (UniProt P03372). Briefly: OT_ER_ERaERa_1440: Odyssey Thera (OT) 24-hour HEK293T Protein-Complementation Assay for Estrogen Receptor-alpha/-alpha Homodimer (AID 2283349).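 Further: hits raise fluorescence above DMSO for agonists and antagonists alike.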 The essentials: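 HEK293T cells stably expressing the human ER alpha ligand-binding domain (aa 310-547) as a homodimer PCA were dosed for 24 hours. Fluorescence intensity was read by laser scanning cytometry, and gain of signal was fitted relative to DMSO vehicle.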

Assay [5] shares this target. Put plainly: OT_ER_ERaERa_0480: Odyssey Thera (OT) 8-hour HEK293T Protein-Complementation Assay for Estrogen Receptor-alpha/-alpha Homodimer (AID 2283351).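 Further: rise in fluorescence from reassembled reporter fragments on ERα LBD homodimer in nucleus or whole cell.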 The essentials:
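HEK293T cells stably expressing the human ERα ligand-binding domain (aa 310-547) as a homodimer PCA were dosed with compound for 8 h. Gain of fluorescence intensity versus DMSO vehicle was read by laser scanning cytometry.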

The target of assay [6] is Androgen Receptor/SRC-1 Co-activator, AR (gene 367) (UniProt P10275). Briefly: OT_AR_ARSRC1_0960: Odyssey Thera (OT) 16-hour HEK293T Protein-Complementation Assay for Androgen Receptor/SRC-1 Co-activator (AID 2283353).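 Further: actives raise the signal above DMSO so potency reflects increased AR and SRC-1 complex.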 The procedure, abridged:
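HEK293T cells stably expressing AR and SRC-1 fused to split Venus YFP fragments via (Gly4Ser)2 linkers were dosed for 16 h. Nuclear/cytoplasmic fluorescence ratio at 488 nm, ≥400 cells per image, fitted for gain of signal versus DMSO.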

Assay [7] addresses T1, Estrogen receptor (Homo sapiens) + Estrogen receptor beta (Homo sapiens) (UniProt P03372+Q92731). Briefly: OT_ER_ERaERb_1440: Odyssey Thera (OT) 24-hour HEK293T Protein-Complementation Assay for Estrogen Receptor-alpha/-beta Homodimer (AID 2283356).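 Further: heteromer of ER alpha and ER beta binding domains; hits raise reporter fluorescence and both agonists and antagonists give an increase.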 The essentials: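 Fragment complementation between ER alpha (310-547) and ER beta (263-489) ligand-binding domains in HEK293T cells; signal read 24 h post-dosing by laser scanning cytometer. Gain of fluorescence relative to DMSO fitted.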

The target of assay [8] is Estrogen receptor beta (Homo sapiens) (UniProt Q92731). Put plainly: OT_ER_ERbERb_0480: Odyssey Thera (OT) 8-hour HEK293T Protein-Complementation Assay for Estrogen Receptor-beta/-beta Homodimer (AID 2283357).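 Further: active means signal gain over DMSO baseline.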 The essentials: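 Fluorescence intensity, nuclear for agonists and nuclear plus cytoplasmic for antagonists, was quantified by laser scanning cytometry versus vehicle after 8 h treatment. The cells were HEK293T stably carrying ER beta LBD fragment-complementation partners.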

The target in assay [9] is Androgen Receptor/SRC-1 Co-activator, AR (gene 367) (UniProt P10275). Put plainly: OT_AR_ARSRC1_0480: Odyssey Thera (OT) 8-hour HEK293T Protein-Complementation Assay for Androgen Receptor/SRC-1 Co-activator (AID 2283354).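 Further: hits raise the complementation signal above DMSO so AC50 marks enhancers.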 The procedure, abridged:
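HEK293T cells stably expressing AR and SRC-1 fused to Venus YFP fragments, imaged 8 h after dosing. Complementation fluorescence scored as nuclear/cytoplasmic ratio at 488 nm in at least 400 cells per image; gain fitted versus DMSO.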

In assay [10] the target is T1, Estrogen receptor (Homo sapiens) + Estrogen receptor beta (Homo sapiens). Put plainly: OT_ER_ERaERb_0480: Odyssey Thera (OT) 8-hour HEK293T Protein-Complementation Assay for Estrogen Receptor-alpha/-beta Heterodimer (AID 2283352). The essentials:
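Fluorescence increase from reconstituted reporter fragments, quantified by laser scanning cytometer, reflects ER-alpha/ER-beta heterodimer formation in human HEK293T cells. Exposure 8 h; positive-direction fitting against DMSO vehicle.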

Assay [11] addresses human Peroxisome Proliferator-activated Receptor alpha (PPARa), PPARA (gene 5465) (UniProt Q07869). Put plainly: NVS_NR_hPPARa: NovaScreen (NVS) Nuclear Receptor Binding Assay for human Peroxisome Proliferator-activated Receptor alpha (PPARa) (AID 2283359).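 Further: activity means loss of TR-FRET signal versus DMSO baseline.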 The essentials:
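Cell-free TR-FRET binding assay with extracted PPARα protein, read 1 h after dosing. Primary screen in duplicate at 25 uM, with actives retested in concentration series. Loss of signal versus DMSO.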

For assay [12], the target named is Bile acid receptor (Homo sapiens) (UniProt Q96RI1). Put plainly: NVS_NR_hFXR_Antagonist: NovaScreen (NVS) Nuclear Receptor Binding Assay for human Farnesoid X Receptor Antagonism (FXR) (AID 2283350). The essentials: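 Cell-free TR-FRET ligand-binding read-out on human FXR (NR1H4) in antagonist mode, measured 1 h after dosing. Primary screen in duplicate at 25 uM, actives retested in concentration series; signal loss scored versus DMSO.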

Assay [13] has as its target Nuclear receptor subfamily 1 group I member 2 (Homo sapiens) (UniProt O75469). Briefly: NVS_NR_hPXR: NovaScreen (NVS) Nuclear Receptor Binding Assay for human Pregnane X Receptor (PXR) (AID 2283365).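 Further: a drop in FRET signal versus DMSO baseline means the compound binds.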 The procedure, abridged: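 Human PXR binding measured by TR-FRET in a cell-free format, 2 h exposure. Single-concentration duplicates at 25 uM preceded concentration-response retests of actives; endpoint fitted positively relative to DMSO, loss of signal indicating binding.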

For assay [14], the target named is Glucocorticoid receptor (Homo sapiens) (UniProt P04150). Put plainly: NVS_NR_hGR: NovaScreen (NVS) Nuclear Receptor Binding Assay for human Glucocorticoid Receptor (GR) (AID 2283363).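 Further: activity is loss of specific radioligand binding signal relative to DMSO.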 The procedure, abridged: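 Cell-free radioligand displacement assay on extracted human GR, read 16 h after dosing by filter-based scintillation counting. Screened in duplicate at 25 uM, then concentration series for actives; loss of signal versus DMSO baseline.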

Another assay deals with PGR (gene 5241) (UniProt P06401). Briefly: NVS_NR_hPR: NovaScreen (NVS) Nuclear Receptor Binding Assay for human Progestron Receptor (PR) (AID 2283360).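 Further: active means loss of bound radioligand signal versus DMSO baseline.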 The procedure, abridged:
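T47D lysate; tritiated or iodinated radioligand; scintillation count at 18 h. DMSO = negative control/baseline. Primary: 25 uM, duplicate. Secondary: concentration series for actives.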

Several values for one entry are separate records, joined by “and”; a condition that tells them apart may be missing. Equal entries are not always repeated. Records with an inconclusive call do not appear. The source holds several records for some structures; these can differ, active in one and inactive in another. Activity calls are given as the source filed them. How the source made its calls: active means hit-call score of the fitted dose curve at least 0.9, where 1 is the maximum; inconclusive means response in the unintended direction; inactive means score below 0.9.

Estrogen receptor (Homo sapiens), sequence (P03372 whole entry, looked up, the tested form may be a part): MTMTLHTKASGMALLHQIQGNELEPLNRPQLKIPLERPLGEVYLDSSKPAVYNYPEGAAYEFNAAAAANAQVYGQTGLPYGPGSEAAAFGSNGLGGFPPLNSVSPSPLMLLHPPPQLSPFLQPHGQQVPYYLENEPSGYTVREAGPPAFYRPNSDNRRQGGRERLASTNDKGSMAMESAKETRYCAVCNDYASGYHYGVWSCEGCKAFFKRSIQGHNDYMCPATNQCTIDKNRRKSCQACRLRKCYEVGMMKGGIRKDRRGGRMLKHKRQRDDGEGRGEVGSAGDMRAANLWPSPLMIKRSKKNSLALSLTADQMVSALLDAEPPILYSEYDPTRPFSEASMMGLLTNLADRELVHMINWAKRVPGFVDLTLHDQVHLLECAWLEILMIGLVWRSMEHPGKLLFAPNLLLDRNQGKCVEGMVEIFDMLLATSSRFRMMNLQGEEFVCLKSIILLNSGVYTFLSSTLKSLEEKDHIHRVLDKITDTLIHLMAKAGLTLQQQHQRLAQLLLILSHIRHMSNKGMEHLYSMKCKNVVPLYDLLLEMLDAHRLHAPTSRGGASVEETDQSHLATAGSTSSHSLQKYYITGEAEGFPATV
T1 sequence (P03372 whole entry, looked up, the tested form may be a part): as above
T1 sequence (Q92731 whole entry, looked up, the tested form may be a part): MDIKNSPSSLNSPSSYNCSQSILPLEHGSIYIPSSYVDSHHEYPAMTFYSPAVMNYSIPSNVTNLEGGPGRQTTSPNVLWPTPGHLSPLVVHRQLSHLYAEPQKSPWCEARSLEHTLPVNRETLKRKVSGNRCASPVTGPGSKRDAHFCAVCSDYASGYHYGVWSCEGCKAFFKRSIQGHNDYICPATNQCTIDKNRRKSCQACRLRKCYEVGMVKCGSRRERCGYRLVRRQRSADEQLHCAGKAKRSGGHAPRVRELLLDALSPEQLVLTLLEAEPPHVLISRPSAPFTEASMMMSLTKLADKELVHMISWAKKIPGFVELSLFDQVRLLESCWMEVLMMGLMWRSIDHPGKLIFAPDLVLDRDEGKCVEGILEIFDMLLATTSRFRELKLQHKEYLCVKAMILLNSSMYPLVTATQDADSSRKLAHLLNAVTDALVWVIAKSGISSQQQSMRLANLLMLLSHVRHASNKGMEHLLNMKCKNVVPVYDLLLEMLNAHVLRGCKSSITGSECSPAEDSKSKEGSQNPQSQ
Nuclear receptor subfamily 1 group I member 2 (Homo sapiens), sequence (O75469 whole entry, looked up): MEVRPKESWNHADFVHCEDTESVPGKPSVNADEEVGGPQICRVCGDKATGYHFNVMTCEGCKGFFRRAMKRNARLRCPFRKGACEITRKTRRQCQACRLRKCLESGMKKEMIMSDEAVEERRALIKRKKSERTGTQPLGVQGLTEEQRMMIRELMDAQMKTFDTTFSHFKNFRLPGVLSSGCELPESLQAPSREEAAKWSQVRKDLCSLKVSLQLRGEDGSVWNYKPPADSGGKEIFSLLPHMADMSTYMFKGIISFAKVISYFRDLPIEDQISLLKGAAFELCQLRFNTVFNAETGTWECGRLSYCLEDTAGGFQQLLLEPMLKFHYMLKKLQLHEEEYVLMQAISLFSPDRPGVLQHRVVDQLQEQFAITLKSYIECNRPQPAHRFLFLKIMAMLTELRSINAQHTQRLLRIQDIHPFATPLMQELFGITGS
Androgen Receptor/SRC-1 Co-activator, AR (gene 367), sequence (P10275 whole entry, looked up, the tested form may be a part): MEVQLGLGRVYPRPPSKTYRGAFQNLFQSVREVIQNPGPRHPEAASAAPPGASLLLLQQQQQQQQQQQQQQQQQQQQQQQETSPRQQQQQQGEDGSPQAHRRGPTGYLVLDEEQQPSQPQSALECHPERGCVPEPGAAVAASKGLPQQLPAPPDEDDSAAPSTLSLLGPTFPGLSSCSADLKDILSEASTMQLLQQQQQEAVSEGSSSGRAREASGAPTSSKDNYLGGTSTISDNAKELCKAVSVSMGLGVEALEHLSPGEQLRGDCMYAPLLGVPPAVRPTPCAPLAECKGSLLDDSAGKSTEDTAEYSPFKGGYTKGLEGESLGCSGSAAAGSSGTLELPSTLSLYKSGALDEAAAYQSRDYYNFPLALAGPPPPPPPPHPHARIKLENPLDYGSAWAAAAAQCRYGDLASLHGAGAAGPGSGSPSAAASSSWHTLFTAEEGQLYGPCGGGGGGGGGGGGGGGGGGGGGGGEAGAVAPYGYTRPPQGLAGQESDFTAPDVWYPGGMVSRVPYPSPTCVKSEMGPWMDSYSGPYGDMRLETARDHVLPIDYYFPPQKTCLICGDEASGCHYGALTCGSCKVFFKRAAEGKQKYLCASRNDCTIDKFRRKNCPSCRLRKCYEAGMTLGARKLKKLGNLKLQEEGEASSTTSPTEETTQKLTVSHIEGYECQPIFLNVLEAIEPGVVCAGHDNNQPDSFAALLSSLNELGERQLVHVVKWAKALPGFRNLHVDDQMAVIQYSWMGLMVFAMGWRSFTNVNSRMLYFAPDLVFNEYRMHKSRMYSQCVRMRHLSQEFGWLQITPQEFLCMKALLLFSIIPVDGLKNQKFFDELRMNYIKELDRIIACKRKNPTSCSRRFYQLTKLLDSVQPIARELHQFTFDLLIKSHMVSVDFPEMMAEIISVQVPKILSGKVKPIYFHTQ
Estrogen receptor beta (Homo sapiens), sequence (Q92731 whole entry, looked up, the tested form may be a part): as the sequence (Q92731 whole entry, looked up, the tested form may be a part) above
Retinoic acid receptor alpha (Homo sapiens), sequence (P10276 whole entry, looked up): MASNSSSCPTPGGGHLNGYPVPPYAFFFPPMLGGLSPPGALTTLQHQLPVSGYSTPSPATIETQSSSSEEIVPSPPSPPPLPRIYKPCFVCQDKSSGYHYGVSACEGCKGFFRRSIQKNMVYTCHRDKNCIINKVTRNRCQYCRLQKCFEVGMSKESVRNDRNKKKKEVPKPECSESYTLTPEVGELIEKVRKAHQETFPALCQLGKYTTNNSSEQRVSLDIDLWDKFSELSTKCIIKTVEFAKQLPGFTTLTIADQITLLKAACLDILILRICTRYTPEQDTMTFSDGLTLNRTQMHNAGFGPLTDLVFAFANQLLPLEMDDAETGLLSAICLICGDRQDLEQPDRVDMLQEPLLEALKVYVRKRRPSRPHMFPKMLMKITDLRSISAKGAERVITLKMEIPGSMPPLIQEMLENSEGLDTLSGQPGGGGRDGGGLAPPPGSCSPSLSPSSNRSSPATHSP
human Peroxisome Proliferator-activated Receptor alpha (PPARa), PPARA (gene 5465), sequence (Q07869 whole entry, looked up): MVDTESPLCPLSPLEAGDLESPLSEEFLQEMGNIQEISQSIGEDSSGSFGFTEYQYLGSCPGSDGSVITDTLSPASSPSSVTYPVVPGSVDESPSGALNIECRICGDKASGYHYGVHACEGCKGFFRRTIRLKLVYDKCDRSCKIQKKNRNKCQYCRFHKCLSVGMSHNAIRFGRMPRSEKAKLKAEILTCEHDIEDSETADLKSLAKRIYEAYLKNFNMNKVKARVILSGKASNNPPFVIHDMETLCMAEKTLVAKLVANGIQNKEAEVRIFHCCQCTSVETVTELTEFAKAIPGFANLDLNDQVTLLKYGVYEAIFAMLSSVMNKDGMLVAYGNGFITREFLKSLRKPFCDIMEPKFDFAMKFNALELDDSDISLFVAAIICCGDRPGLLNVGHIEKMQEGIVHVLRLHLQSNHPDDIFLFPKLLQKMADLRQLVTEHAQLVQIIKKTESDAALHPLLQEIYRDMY
Bile acid receptor (Homo sapiens), sequence (Q96RI1 whole entry, looked up): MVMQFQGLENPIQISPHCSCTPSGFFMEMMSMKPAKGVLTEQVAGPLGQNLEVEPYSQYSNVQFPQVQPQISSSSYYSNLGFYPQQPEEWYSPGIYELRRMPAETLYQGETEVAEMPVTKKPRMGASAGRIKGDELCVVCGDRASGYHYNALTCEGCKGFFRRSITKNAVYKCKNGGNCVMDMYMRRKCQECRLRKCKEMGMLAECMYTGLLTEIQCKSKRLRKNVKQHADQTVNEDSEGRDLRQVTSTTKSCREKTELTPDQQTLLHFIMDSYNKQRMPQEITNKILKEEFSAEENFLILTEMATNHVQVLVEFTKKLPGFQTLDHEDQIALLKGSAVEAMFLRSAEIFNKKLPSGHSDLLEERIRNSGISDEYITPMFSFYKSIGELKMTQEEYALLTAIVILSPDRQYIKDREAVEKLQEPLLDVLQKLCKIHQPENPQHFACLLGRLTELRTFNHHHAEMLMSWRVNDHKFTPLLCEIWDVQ

For `O=C(N[C@@H](c1ccccc1)[C@@H]1CCCCN1)c1cccc(C(F)(F)F)c1Cl`, the call in assay [1] was inactive.
What is called AC50 is the midpoint of the concentration-response curve, whichever way the signal moves. In the case of `CCN(CC)CCOc1ccc(C(=C(Cl)c2ccccc2)c2ccccc2)cc1`, the half-maximal activity concentration (AC50) in assay [2] was 16.1 µM (active) and 11 µM (active) and 12.5 µM (active). For the same molecule, in assay [3], the half-maximal activity concentration (AC50) is 25.9 µM (active) and 21 µM (active); the result was inactive.
For `CC(=O)[C@@]1(O)CC[C@H]2[C@@H]3CCC4=CC(=O)CC[C@]4(C)[C@H]3CC[C@@]21C`, the call in [3] was inactive.
Turning to `O=C(NS(=O)(=O)/C=C/c1cccs1)c1ccc(F)cc1Br`, the result in assay [4], in assay [5], in [6], in assay [7] and in [8] was inactive.
As for `C=CCCCCCCCCCCCC`, the molecule was classed as inactive in [6], in assay [9] and in assay [8].
Take `O=C(O)CC(O)(CC(=O)O)C(=O)O`: the call in [4], in assay [5], in [10], in assay [1], in assay [7] and in assay [8] was inactive. Also, in assay [2], the molecule was called inactive.
For `O=C1OC(c2ccc(O)cc2)(c2ccc(O)cc2)c2ccccc21`, the AC50 was 35.3 µM (active) in [6], 60.1 µM (active) in assay [9] and 12 µM (active) in [8]. Further, the molecule was classed as inactive in assay [2].
As for `CC1(C)C(=O)NC(=O)N1CO`, the molecule was called inactive in assay [4], in [5], in assay [10] and in assay [7].
`CN(C)C(=O)NC1(c2ccccc2)CCN(CCC[C@]2(c3ccc(Cl)c(Cl)c3)CCCN(C(=O)c3ccccc3)C2)CC1`: the molecule was classed as inactive in [4], in assay [5], in assay [10] and in assay [8]. The AC50 in [7] was 2.97 µM (active).
With `Oc1ccc(O)cc1`, the call in assay [4], in assay [5], in assay [10], in assay [7], in [8] and in assay [11] was inactive.
For `NCCOCCOCCN`, the call in assay [6], in assay [9] and in assay [8] was inactive.
As to `CCCCCCC(CCCCCCCCCCC(=O)OCC(COC(C)=O)OC(C)=O)OC(C)=O` (stereo not drawn), the outcome in assay [4], in assay [5], in [7], in assay [8] and in assay [11] was inactive.
Regarding `CN(C)C(=O)NC1(c2ccccc2)CCN(CC[C@@]2(c3ccc(F)c(F)c3)CN(C(=O)c3ccccc3)CCO2)CC1`, the molecule was classed as inactive in [12] and in [13].
As for `CCCCCCCCCCCCCCOS(=O)(=O)O`, the molecule was classed as inactive in assay [4], in [5], in assay [7] and in [8]. The AC50 is 3.99 µM (active) in [11], 2.14 µM (active) in [14] and 7.25 µM (active) in assay [13].
Turning to `CC1=C(C)S(=O)(=O)CCS1(=O)=O`, the molecule was called inactive (in assay [4]; in [5]; in assay [6]; in [9]; in [11]; with PGR (gene 5241)).
Take `CCCCCCCCCCCCCCCCO`: the molecule was called inactive in assay [4], in assay [5] and in [7].
Regarding `OCC(CO)n1cnc(-c2ccc(F)cc2)c1-c1ccnc(Oc2ccccc2)n1`, the outcome in assay [4], in assay [5], in assay [10], in assay [7] and in assay [8] was inactive.
For `COc1ccc(C(=O)Nc2nc3ccccc3c(NCc3ccccc3)c2C#N)cc1`, the result in assay [4], in assay [5], in [10], in [7], in assay [8] and in [11] was inactive. Moreover, the outcome in assay [13] was inactive.
Regarding `NC(=Nc1ccccc1)Nc1ccccc1`, the molecule was called inactive in assay [4], in [5], in assay [10], in [7], in assay [8] and in assay [11].
